In PubChem BioAssay (Tox21) one finds Potency data, which are given here for seven compounds.

The nature of test [1]: Nuclear factor erythroid 2-related factor 2/antioxidant responsive element (Nrf2/ARE) small molecule agonists: qHTS cell viability counter screen in human keratinocytes (AID 1919968; active means well fitted cell-killing curve with a large enough effect in the repeat runs; further: nearly all actives have a fitted effect of over 55% in size; further: potency means the concentration at half of the fitted maximal effect). The gist of the method:
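CellTiter-Fluor fluorescence, read 1 h after reagent, gave viability in the same wells as the ARE-luciferase assay. KeratinoSens cells (1,500/well) had 23 h compound exposure at 37 C/5% CO2 following 5 h plating.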
In general terms: qHTS replaces the single test concentration by a dilution series.

Test [2] in a line: Nuclear factor erythroid 2-related factor 2/antioxidant responsive element (Nrf2/ARE) small molecule agonists: luciferase reporter gene qHTS assay in human keratinocytes (AID 1919969). Further: nearly all actives have a fitted effect of over 35% in size. Further: potency means the concentration at half of the fitted maximal effect. For orientation: In a reporter assay the amount or activity of a reporter protein is the signal.
Test [3] concerns the target Gonadotropin-releasing hormone receptor (Homo sapiens) (UniProt P30968). In words: Human gonadotropin-releasing hormone receptor (GnRHR) small molecule agonists, calcium flux assay in GnRHR-HEK293 cells (AID 1920063). Further: nearly all actives have a fitted effect of over 35% in size. The gist of the method:
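Agonist mode: compounds at 15 concentrations, in triplicate, went onto calcium dye-loaded GnRHR-HEK293 cells. Intracellular calcium was then followed as 480/540 nm fluorescence at 1 s intervals over 3 min.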
(Calcium flux is commonly read through the fluorescence of an indicator in the cells.)

A short description of test [4]: G protein-coupled receptor (GPCR) small molecule agonists, calcium flux assay: HEK293 wild type cell line counter screen (AID 1920065). The gist of the method: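 Calcium flux counter screen: compound added in agonist mode at 15 concentrations in triplicate to dye-loaded parental HEK293 cells. Fluorescence (480/540) read kinetically for 3 min; ATP served as positive control.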

Test [5] is described as follows: p53 small molecule agonists, cell-based qHTS assay with human liver microsomes: qHTS cell viability counter screen (AID 1963579). Further: nearly all actives have a fitted effect of over 45% in size. The gist of the method: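 p53RE-bla cells, 4,000/well, dosed 5 hours after plating, with human liver microsomes (0.5 mg/mL final) plus NADPH (0.5 mg/mL final), 16 hours at 37 C. Viability read as CellTiter-Glo luminescence after 30 min at room temperature.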

Test [6] in a line: p53 small molecule agonists, cell-based qHTS assay with rat liver microsomes: qHTS cell viability counter screen (AID 1963580). Further: nearly all actives have a fitted effect of over 45% in size. The gist of the method:
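Cytotoxicity counter screen: intracellular ATP read by CellTiter-Glo luminescence in the p53 reporter wells. HCT-116 p53RE-bla cells were treated for 16 h at 37 C alongside rat liver microsomes and NADPH, each 0.5 mg/mL final.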

Test [7] in a line: p53 small molecule agonists, cell-based qHTS assay: qHTS cell viability counter screen (AID 1963581). Further: nearly all actives have a fitted effect of over 45% in size. The gist of the method:
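Counter screen read by CellTiter-Glo luminescence (ATP content, 30 min at room temperature), run in the same wells as the beta-lactamase reporter read. HCT-116 p53RE-bla cells saw compounds for 16 h at 37 C.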

Test [8] can be described thus: cAMP Responsive Elements (CRE) small molecule antagonists, cell-based qHTS assay (AID 1963591; active means well fitted inhibition curve with a large enough effect in the signal ratio in the repeat runs, not every such curve was filed as active; the % refers to the signal ratio). The gist of the method:
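Antagonist mode: compounds are added alongside the adenylyl cyclase activator NKH477 (0.25 uM final) to CRE-bla HEK293T cells for 3 h. LiveBLAzer FRET substrate, 2 h at room temperature, reports bla expression.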

For test [9], the target named is Beta-2 adrenergic receptor (Homo sapiens) (UniProt P07550). The experiment in a line: Adrenergic beta2 receptor (ADRB2) small molecule antagonists, cell-based qHTS assay (AID 1963592). Further: series mostly up to about 92 µM; nearly all actives have a fitted effect of over 50% in size. The gist of the method: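 Assay format: CHO-ADRB2 cells, 18-20hr seeding at 37C/5% CO2, then compound plus 1nM isoproterenol agonist mix for 0.5hr RT. Homogeneous time-resolved fluorescence cAMP detection after 1hr, expressed as 665/615 nm ratio.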

The target is the same in test [10]. The experiment in a line: Adrenergic beta2 receptor (ADRB2) small molecule agonists, cell-based qHTS assay (AID 1963593).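 Further: CHO cells stably overexpressing human ADRB2.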 The gist of the method:
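CHO cells stably over-expressing ADRB2 were plated overnight at 37C, then dosed with compounds plus a stimulation mix containing 100uM IBMX and 25uM Ro-20-1724 for 0.5hr at room temperature. cAMP was measured by HTRF competition, 1hr.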

Test [11] deals with D(2) dopamine receptor (Homo sapiens) (UniProt P14416). The experiment in a line: Dopamine D2 receptor (DRD2) small molecule agonists, cell-based qHTS assay (AID 1963594). Further: nearly all actives have a fitted effect of over 35% in size. The gist of the method: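 cAMP accumulation in DRD2-HEK293 cells measured by HTRF after 1 h detection; compounds added 10 min before NKH477 (200nM […]) forskolin-analogue stimulation, 30 min at room temperature, with Ro20-1724 present at 0.1 mM final.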

Test [12] has the same target. The experiment in a line: Dopamine D2 receptor (DRD2) small molecule antagonists, cell-based qHTS assay (AID 1963595; active means well fitted inhibition curve with a large enough effect in the signal ratio in the repeat runs, with a control signal flat; the % refers to the signal ratio). The gist of the method: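 Cells were plated and grown for 24 h at 37 °C. Ro20-1724 (0.1 mM final) went in first, then compound for 10 min. NKH477 (200 nM) with quinpirole (12 nM) followed for 30 min at RT, then HTRF detection reagents for 1 h.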
Test [13] is described as follows: p53 small molecule agonists, cell-based qHTS assay with human liver microsomes (AID 1963577). The gist of the method: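 p53RE-bla cells, 4,000/well, compound added after 5 h, with human liver microsomes 0.5 mg/mL and NADPH 0.5 mg/mL final; 16 h at 37 C, then LiveBLAzer 2 h RT, fluorescence.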
Test [14] in a line: p53 small molecule agonists, cell-based qHTS assay with rat liver microsomes (AID 1963578). The gist of the method: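 p53RE-bla cells, 4,000/well, pre-incubated 5 h, then given compounds plus rat liver microsomes (0.5 mg/mL final) and NADPH (0.5 mg/mL final). Incubation 16 h at 37 C; beta-lactamase reporter read by LiveBLAzer fluorescence after 2 h at room temperature.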
The nature of test [15]: p53 small molecule agonists, cell-based qHTS assay (AID 1963582; active means well fitted activation curve with a large enough effect in the signal ratio in the repeat runs, not every such curve was filed as active; the % refers to the signal ratio). The gist of the method: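 Read-out is beta-lactamase FRET fluorescence after 2 h at room temperature with LiveBLAzer B/G substrate. p53 response element-bla cells were treated 16 h at 37 C with compounds in DMSO, added 5 h after seeding.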
Test [16] has as its target 5-hydroxytryptamine receptor 2A (Homo sapiens) (UniProt P28223). The experiment in a line: 5-hydroxytryptamine receptor 2A (HTR2A) small molecule agonists, cell-based qHTS assay (AID 1963587). Further: nearly all actives have a fitted effect of over 30% in size. Further: potency means the concentration at half of the fitted maximal effect. The gist of the method: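 Kinetic calcium-flux fluorescence (2 min, 1 sec intervals) after compound addition in agonist mode. HTR2A-CHO cells were cultured 18 h, then dye-loaded 1 h at 37 C.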

Test [17] deals with Muscarinic acetylcholine receptor M1 (Homo sapiens) (UniProt P11229). The experiment in a line: Cholinergic receptor muscarinic 1 (CHRM1) small molecule antagonists, cell-based qHTS assay (AID 1963588). Further: nearly all actives have a fitted effect of over 40% in size. Further: potency means the concentration at half of the fitted maximal effect. The gist of the method:
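Compounds were tested at 15 concentrations in three independent runs. Dye-loaded CHRM1-CHO cells were exposed 5 min at room temperature before stimulation by acetylcholine added at 50nM. Intracellular calcium was read kinetically on FDSS for 3 min.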

The target is the same in test [18]. The experiment in a line: Cholinergic receptor muscarinic 1 (CHRM1) small molecule agonists, cell-based qHTS assay (AID 1963589). Further: nearly all actives have a fitted effect of over 35% in size. Further: potency means the concentration at half of the fitted maximal effect. The gist of the method:
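Agonist-mode calcium-flux screen: compounds at 15 concentrations, three independent runs, were pin-transferred onto dye-loaded human CHRM1-CHO cells. Fluorescence was then recorded kinetically every second over minutes.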

Test [19] concerns the target 5-hydroxytryptamine receptor 2A (Homo sapiens) (UniProt P28223). In words: 5-hydroxytryptamine receptor 2A (HTR2A) small molecule antagonists, cell-based qHTS assay (AID 1963586). Further: nearly all actives have a fitted effect of over 45% in size. The gist of the method: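 CHO cells stably expressing human HTR2A were plated for 18 h at 37 C, then loaded with calcium dye for 1 h. Compounds were preincubated 5 min at room temperature before DOI (4 nM solution) was added. Kinetic fluorescence was read for 3 min.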

A short description of test [20]: cAMP Responsive Elements (CRE) small molecule agonists, cell-based qHTS assay (AID 1963590). The gist of the method: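 Agonist mode: compound added to CRE-bla HEK 293T cells (2,000/well, 18 h after plating) for 3 h at 37 C/5% CO2. Reporter activity detected via FRET beta-lactamase substrate, 2 h room-temperature loading.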

Structures are written as SMILES. Several values for one entry are separate records, joined by “and”; a condition that tells them apart may be missing. Equal entries are not always repeated. Inconclusive results are not listed. Activity calls are given as the source filed them. Unless noted, the call rests on the fitted dose curve.

Sequence of 5-hydroxytryptamine receptor 2A (Homo sapiens) (P28223 whole entry, looked up): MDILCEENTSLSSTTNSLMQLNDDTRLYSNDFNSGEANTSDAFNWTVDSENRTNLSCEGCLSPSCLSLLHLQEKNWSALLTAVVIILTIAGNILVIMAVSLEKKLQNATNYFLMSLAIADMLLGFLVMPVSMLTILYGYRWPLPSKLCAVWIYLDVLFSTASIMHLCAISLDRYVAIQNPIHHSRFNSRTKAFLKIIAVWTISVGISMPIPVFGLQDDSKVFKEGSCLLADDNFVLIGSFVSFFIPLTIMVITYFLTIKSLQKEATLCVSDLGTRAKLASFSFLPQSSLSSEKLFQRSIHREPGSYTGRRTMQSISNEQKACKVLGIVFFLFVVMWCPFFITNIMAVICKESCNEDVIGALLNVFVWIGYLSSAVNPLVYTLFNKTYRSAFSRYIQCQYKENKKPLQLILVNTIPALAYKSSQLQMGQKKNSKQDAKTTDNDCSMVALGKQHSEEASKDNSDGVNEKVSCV
Sequence of D(2) dopamine receptor (Homo sapiens) (P14416 whole entry, looked up): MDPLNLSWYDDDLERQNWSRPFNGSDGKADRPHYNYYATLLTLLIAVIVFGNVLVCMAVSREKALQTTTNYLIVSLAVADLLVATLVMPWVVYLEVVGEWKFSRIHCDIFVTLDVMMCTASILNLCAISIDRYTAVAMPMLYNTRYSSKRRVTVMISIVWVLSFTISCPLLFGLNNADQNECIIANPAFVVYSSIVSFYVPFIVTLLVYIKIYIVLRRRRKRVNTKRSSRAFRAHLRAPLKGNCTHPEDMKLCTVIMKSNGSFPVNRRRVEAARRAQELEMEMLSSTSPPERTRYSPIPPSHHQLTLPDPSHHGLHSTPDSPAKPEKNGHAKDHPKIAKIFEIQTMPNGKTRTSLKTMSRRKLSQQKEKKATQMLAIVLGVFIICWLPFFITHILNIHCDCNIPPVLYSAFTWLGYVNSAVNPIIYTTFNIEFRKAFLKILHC
Sequence of Beta-2 adrenergic receptor (Homo sapiens) (P07550 whole entry, looked up): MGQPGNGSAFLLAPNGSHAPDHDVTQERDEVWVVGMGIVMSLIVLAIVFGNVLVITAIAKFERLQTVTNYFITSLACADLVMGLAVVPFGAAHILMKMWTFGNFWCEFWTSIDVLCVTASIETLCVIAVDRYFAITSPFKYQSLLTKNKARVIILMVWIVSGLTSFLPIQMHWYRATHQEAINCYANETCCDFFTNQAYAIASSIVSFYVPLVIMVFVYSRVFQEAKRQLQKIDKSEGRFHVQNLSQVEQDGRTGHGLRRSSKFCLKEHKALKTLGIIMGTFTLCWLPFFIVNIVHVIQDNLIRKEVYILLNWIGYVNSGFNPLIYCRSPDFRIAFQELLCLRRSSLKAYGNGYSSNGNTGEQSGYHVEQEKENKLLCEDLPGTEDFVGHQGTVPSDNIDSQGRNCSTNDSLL
Sequence of Muscarinic acetylcholine receptor M1 (Homo sapiens) (P11229 whole entry, looked up): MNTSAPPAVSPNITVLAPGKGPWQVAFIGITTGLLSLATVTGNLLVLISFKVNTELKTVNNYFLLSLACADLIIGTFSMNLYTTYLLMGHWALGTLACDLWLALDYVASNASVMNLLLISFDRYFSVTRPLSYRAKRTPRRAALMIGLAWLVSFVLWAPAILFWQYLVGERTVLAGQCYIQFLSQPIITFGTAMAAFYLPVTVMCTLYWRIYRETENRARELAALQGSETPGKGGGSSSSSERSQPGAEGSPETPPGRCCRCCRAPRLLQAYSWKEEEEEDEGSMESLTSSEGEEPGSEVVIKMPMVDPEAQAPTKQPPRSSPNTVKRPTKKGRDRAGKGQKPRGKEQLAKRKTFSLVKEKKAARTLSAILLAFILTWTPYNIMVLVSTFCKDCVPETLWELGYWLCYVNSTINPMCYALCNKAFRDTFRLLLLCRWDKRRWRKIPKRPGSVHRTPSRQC
Sequence of Gonadotropin-releasing hormone receptor (Homo sapiens) (P30968 whole entry, looked up): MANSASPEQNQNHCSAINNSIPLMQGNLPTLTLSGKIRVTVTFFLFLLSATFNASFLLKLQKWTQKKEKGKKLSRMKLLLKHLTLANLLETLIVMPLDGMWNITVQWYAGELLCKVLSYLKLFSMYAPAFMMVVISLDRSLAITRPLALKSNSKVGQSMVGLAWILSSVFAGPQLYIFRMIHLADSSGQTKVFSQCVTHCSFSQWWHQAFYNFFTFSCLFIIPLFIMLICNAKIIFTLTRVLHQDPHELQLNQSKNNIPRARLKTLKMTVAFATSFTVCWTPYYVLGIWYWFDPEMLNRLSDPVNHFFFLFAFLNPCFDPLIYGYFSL

Turning to `CC(C)C(=O)Nc1ccc([N+](=O)[O-])c(C(F)(F)F)c1`, the Potency entry in test [1], in test [2], in test [3], in test [4], in test [5] and in test [6] was “inactive” throughout. Also, the Potency result in [7], in test [8], in test [9], in test [10], in test [11] and in [12] was “inactive” each time.

On to `CCCCCCCCCCCCCC[N+](C)(C)C`, for which the Potency was 52.7 µM (active) and 38.5 µM (active) and 2.37 µM (active) in [1]; 48.9 µM (active) in [16]; 941 nM (active) and 818 nM (active) in test [17]; 10.7 µM (active) in test [18]. Moreover, the Potency entry in test [2], in test [4], in [13], in test [14], in test [5] and in test [6] was “inactive” throughout. In addition, the Potency result in test [7], in test [15], in [9], in test [10], in test [11] and in [12] was “inactive” throughout.

As for `CC1=C(/C=C/C(C)=C/C=C/C(C)=C/CO)C(C)(C)CCC1`, the Potency result in test [1], in test [3], in [13], in [14], in [5] and in test [6] was “inactive” throughout. Moreover, the Potency result in [7], in test [19], in [16], in test [17], in [18] and in [9] was “inactive” each time. Moreover, the Potency entry in [10], in test [11] and in [12] was “inactive” in each case. Also, in [2], the Potency is 69.4 µM (active) and 72.3 µM (active).

Regarding `COC(=O)C(C)Oc1ccc(Oc2ncc(C(F)(F)F)cc2Cl)cc1` (stereo not given), the Potency entry in test [1], in test [2], in test [3], in [4], in [14] and in [5] was “inactive” in each case. Moreover, the Potency entry in test [6], in [7], in test [15], in test [19], in [16] and in test [17] was “inactive” each time. For the same compound, the Potency result in test [20], in test [8], in test [9], in test [11] and in [12] was “inactive” in each case.

As for `Nc1nc2ccccc2[nH]1`, the Potency entry in [1], in test [2], in test [3], in test [13], in test [14] and in [5] was “inactive” each time. The Potency entry in test [6], in test [7], in [15], in [19], in [16] and in [17] was “inactive” each time. The Potency entry in test [18], in test [20], in test [9], in test [11] and in [12] was “inactive” in each case.

With `Fc1ccc(Br)cc1`, the Potency entry in test [1], in test [2], in test [4], in test [13], in test [14] and in test [5] was “inactive” throughout. Further, the Potency entry in [6], in [7], in test [15], in test [19], in test [16] and in test [17] was “inactive” throughout. For the same compound, the Potency result in [18], in test [20], in [8], in test [9], in test [10] and in test [11] was “inactive” throughout. Further, the Potency result in test [12] was “inactive”.

Consider `COC(=O)CCCCC(=O)OC`, for which the Potency entry in test [1], in [2], in test [3], in [4], in [14] and in test [5] was “inactive” each time. Besides, the Potency result in test [6], in [7], in [15], in test [19], in test [16] and in test [17] was “inactive” in each case. Also, the Potency result in test [18], in test [20], in test [8], in [9], in [11] and in test [12] was “inactive” in each case.
